From PubChem BioAssay (NCATS) come the findings set out here.

“And” between values parts separate entries of the source, which are not always exact repeats. Equal values may be shown once. Inconclusive results are not listed. The source made the active and inactive calls. Calls follow the shape of the dose curve; as a rule, active = well fitted curve in the direction sought with a large enough effect; inconclusive = small, poorly fitted or top-dose-only effect, or another doubt; inactive = no such curve, though single readings can be large; an effect the other way counts as inactive or inconclusive.

A short description of experiment [1]: Viability qHTS for spleen associated tyrosine kinase inhibitor (SYKi) drug resistant MV4-11 cells (AID 1963824). Also: nearly all actives have a fitted effect of over 35% in size. The essentials: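 CellTiter-Glo luminescence, read 10 min after reagent addition, reports viability after a 72 hr compound exposure. Cells are an MV4-11 line made resistant to SYK inhibition, seeded at 500 per well onto compound-containing plates.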
On the technique in general: qHTS replaces the single test concentration by a dilution series.

Experiment [2] can be described thus: Quantitative highthroughput screen to assess conditional lethalithy of NOMO1 cells grown in RPMI1640 with untreated serum (RPMI+s) (AID 1963876). Also: nearly all actives have a fitted effect of over 35% in size. The essentials:
(§1)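 Each medium arm—HPLM with 10% dialyzed FBS, or RPMI1640 with 5 mM glucose and 10% untreated or dialyzed FBS—was screened against an 11-point, 3-fold compound titration for 48 h at 37 °C, with CellTiter-Glo luminescence as endpoint.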

A short description of experiment [3]: Quantitative highthroughput screen to assess conditional lethalithy of NOMO1 cells grown in RPMI1640 with dialyzed fetal bovine serum (RPMI+ds) (AID 1963877). Also: nearly all actives have a fitted effect of over 30% in size. In a few lines: as §1
Experiment [4] is described as follows: Quantitative highthroughput screen to assess conditional lethalithy of NOMO1 cells grown in Human Plasma-Like Medium with dialyzed fetal bovine serum (HPLM+ds) (AID 1963878). Also: nearly all actives have a fitted effect of over 35% in size. The essentials:
as §1

Experiment [5] in a line: Quantitative highthroughput screen to assess conditional lethalithy of P12 Ichikawa cells grown in Human Plasma-Like Medium with dialyzed fetal bovine serum (HPLM+ds) (AID 1963879). Also: nearly all actives have a fitted effect of over 35% in size. The conditions noted are these: Potency: viability. In a few lines:
as §1

Experiment [6] is described as follows: Quantitative highthroughput screen to assess conditional lethalithy of P12 Ichikawa cells grown in RPMI1640 with dialyzed fetal bovine serum (RPMI+ds) (AID 1963880). Also: nearly all actives have a fitted effect of over 35% in size. As to conditions: Potency: P12-Ichikawa viability. In a few lines:
as §1

A short description of experiment [7]: Quantitative highthroughput screen to assess conditional lethalithy of P12 Ichikawa cells grown in RPMI1640 with untreated serum (RPMI+s) (AID 1963881). Also: nearly all actives have a fitted effect of over 35% in size. The conditions noted are these: Potency: viability. The essentials:
as §1

Experiment [8] is described as follows: Quantitative highthroughput screen to assess conditional lethalithy of SEM cells grown in Human Plasma-Like Medium with dialyzed fetal bovine serum (HPLM+ds) (AID 1963882). Also: nearly all actives have a fitted effect of over 35% in size. The essentials:
as §1

Experiment [9] is described as follows: Quantitative highthroughput screen to assess conditional lethalithy of SEM cells grown in RPMI1640 with dialyzed fetal bovine serum (RPMI+ds) (AID 1963884). Also: nearly all actives have a fitted effect of over 35% in size. In a few lines:
as §1

The nature of experiment [10]: Cellular viability qHTS for adrenocortical cancer (ACC) cell line SW-13 (AID 1963989). Also: nearly all actives have a fitted effect of over 65% in size. The conditions noted are these: SW-13 ACC cells viability, CellTiter-Glo, 48 h; activity (max response): stronger effect = lower value. In a few lines:
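IC50 and maximal-response values come from four-parameter logistic fits of titration data. SW-13 cells in serum-free medium received compounds (up to 46 uM final) for 48 h before CellTiter-Glo luminescence.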

Experiment [11] in a line: Cellular viability qHTS for adrenocortical cancer (ACC) cell line NCI-H295R (AID 1963990). Also: nearly all actives have a fitted effect of over 60% in size. The essentials: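 Adrenocortical carcinoma cells, suspended at 300 000 cells/mL in serum-free DMEM plus ITS, rested overnight before pin transfer of compound. After two days' incubation, ATP-dependent luminescence was recorded and curve-fitted.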
Potency is read from the fitted curve at half-maximal effect.

Consider `COc1cc(-c2nc(N[C@H](CO)Cc3ccccc3)ccc2C(=O)NCCOc2ccccc2)cc(OC)c1OC`, for which the Potency in experiment [1] was 25.9 µM (active).

With `Cc1cccc(-c2[nH]ncc2-c2ccnc3ccccc23)n1`, the Potency in experiment [1] was 16.4 µM (active).

As to `O=C(/C=C/c1ccc(O)cc1)OC[C@@]1(O)C=C[C@@H]2C(C(=O)O)=CO[C@@H](O[C@@H]3O[C@H](CO)[C@@H](O)[C@H](O)[C@H]3O)[C@@H]21`, in [1], the Potency entry is “inactive”.

Turning to `Cn1c(=O)c(F)c(Nc2ccc(I)cc2F)c2c(=O)n(CC(O)CO)cnc21` (centres undefined), the Potency in experiment [1] was 0.0259 µM (active).

Turning to `C=C1C(=O)O[C@@H]2C(OC(=O)/C(C)=C\C)/C(C)=C\C(=O)/C=C(\C)C[C@H](O)[C@@H]12` (some centres undefined), in [1], the Potency was 1.01 µM (active).

As for `CC(C)(C)c1ccc(-c2nc3c(N4CCN(Cc5ccc6nccnc6c5)CC4)cccc3[nH]2)cc1`, the Potency in experiment [1] is 8.2 µM (active).

Turning to `COC(=O)c1ccnc(-c2cc(C(=O)NCCc3ccccc3)ccn2)c1`, in experiment [1], the Potency result is “inactive”.

As for `c1ccc(-c2cnc(Nc3ccc(OCCN4CCCC4)cc3)s2)cc1`, the Potency in experiment [1] was 0.0206 µM (active).

Take `O=C(/C=C/c1nc2ccccc2[nH]1)c1c(-c2ccccc2)c2cc(Cl)ccc2[nH]c1=O`: the Potency in experiment [1] is 0.291 µM (active).

As to `Cc1cc2occ(CN(C)CCN(C)Cc3cn(-c4cccc(C(F)(F)F)c4)c4ccccc34)c(=O)c2cc1C`, in experiment [1], the Potency is 4.61 µM (active).

On to `CC(=O)O[C@@H]1[C@@H](OC(C)=O)[C@H](C)O[C@@H](O[C@H]2[C@@H]3C=CO[C@@H](O[C@@H]4O[C@H](CO)[C@@H](O)[C@H](O)[C@H]4O)[C@@H]3[C@@]3(CO)O[C@@H]23)[C@@H]1OC(=O)/C=C/c1ccccc1`, for which the Potency in [1] is 6.11 µM (active).

Regarding `C=CC(=O)Nc1cccc(CN2C(=O)N(c3c(Cl)c(OC)cc(OC)c3Cl)Cc3cnc(NCCCCN(CC)CC)nc32)c1`, the Potency in experiment [1] was 3.66 µM (active).

On to `O=C(O)c1ccc2c3c1cccc3c(=O)n1c3ccccc3nc21`, for which the Potency result in experiment [1] was “inactive”.

Regarding `O=C(Nc1ccc(Cl)cc1)c1ccccc1NCc1ccncc1`, the Potency in experiment [1] is 11.6 µM (active).

With `COC(=O)c1ccc2c(c1)nc(NC(=O)c1ccccc1)n2CCCc1ccccc1`, in [1], the Potency result is “inactive”.

`CCCSc1nc(N[C@@H]2C[C@H]2c2ccc(F)c(F)c2)c2nnn([C@@H]3C[C@H](OCCO)[C@@H](O)[C@H]3O)c2n1`: the Potency in experiment [1] was 23.1 µM (active).

For `Nc1ncnc2n[nH]c(Nc3ccc(F)cc3)c12`, the Potency in experiment [1] was 6.51 µM (active).

Regarding `C[C@@H]1C[C@H](O[C@@H]2O[C@H](CO[C@@H]3OC[C@](O)(CO)[C@H]3O)[C@@H](O)[C@H](O)[C@H]2O)CC(C)(C)[C@H]1/C=C/[C@@H](C)O`, the Potency entry in [1] was “inactive”.

Regarding `CC(C)(C)OC(=O)N1CCC(OCc2nc(-c3ccncc3)no2)CC1`, in [1], the Potency result was “inactive”.

With `CN[C@H]1CN(c2ccc3c(=O)c(C(=O)O)cn(-c4nccs4)c3n2)C[C@@H]1OC`, the Potency in experiment [1] was 0.428 µM (active).

As to `COc1cc(N(C)CCN(C)C)c(N)cc1Nc1nccc(-c2cn(C)c3ccccc23)n1`, the Potency in [1] is 10.3 µM (active).

For the compound `Cn1cc(CCn2cnc(-c3cnn(C)c3)c2-c2ccc(C#N)cc2)cn1`, the Potency entry in experiment [1] is “inactive”.

For `CC(=O)OC[C@@]12C(=O)C[C@@H](C)[C@]3(C[C@@H](c4ccoc4)OC3=O)[C@H]1CC[C@H](OC(C)=O)[C@]21CO1`, the Potency result in experiment [1] is “inactive”.

Turning to `CN(C)c1ccnc2sc3c(=O)n(N4CCCCCC4)cnc3c12`, in experiment [1], the Potency was 20.6 µM (active).

As to `COc1cc(O)c(C(=O)CCc2ccc(O)cc2)c(O[C@@H]2O[C@H](CO)[C@@H](O)[C@H](O)[C@H]2O)c1`, the Potency in [1] is 11.2 µM (active).

Take `Cc1nc(C)c(CN2CCN(C(c3ccc(F)cc3)c3ccc(F)cc3)CC2)nc1C`: the Potency in [1] was 14.8 µM (active).

Take `O=C(Nc1cccc([N+](=O)[O-])c1)c1cccc(S(=O)(=O)N2CCCCCC2)c1`: in [1], the Potency is 6.51 µM (active).

As for `C=C(C)C1Cc2cc(C(=O)OC3OC(CO)C(O)C(O)C3O)ccc2O1` (centres undefined), in [1], the Potency entry is “inactive”.

Consider `CCOc1ccc(-c2nc(-c3cccc4c3CCC4NCCO)no2)cc1OCC` (centres undefined), for which the Potency in [1] is 13 µM (active).

As to `C=C(C(=O)O)[C@@H]1CC[C@@]2(C)CC[C@@H](O)C(=C)C2C1` (some centres undefined), the Potency result in experiment [1] was “inactive”.

Take `O=C(CNC(=O)c1cccc(C(F)(F)F)c1)N[C@@H]1CCN(Cc2ccc(Cl)cc2)C1`: in experiment [1], the Potency was 23.1 µM (active).

As to `C=C1C(=O)OC[C@@H]1C/C=C(\C)CC1CC(C)C(=O)O1` (some centres undefined), the Potency in [1] is 13 µM (active).

With `CC1(C)CC[C@]2(C(=O)O)CC[C@]3(C)C(=CCC4[C@@]5(C)C[C@H](O)[C@H](O[C@@H]6O[C@H](CO)[C@@H](O)[C@H](O)[C@H]6O)[C@@](C)(CO)C5[C@H](O)C[C@]43C)[C@@H]2C1` (some centres undefined), the Potency result in experiment [1] is “inactive”.

As to `CCC(C)C(=O)O[C@H]1[C@H](O)[C@@]2(COC(C)=O)C(CC1(C)C)C1=CCC3[C@@]4(C)CC[C@H](O[C@@H]5O[C@H](C(=O)O)[C@@H](O)[C@H](O)[C@H]5O)[C@@](C)(CO)C4CC[C@@]3(C)[C@]1(C)C[C@@H]2O` (some centres undefined), the Potency in [1] is 3.48 µM (active).

On to `COc1ccc([C@@]2(O)c3c(ccc(CC=C(C)C)c3O)NC(=O)[C@@H]2OC)cc1`, for which the Potency in [1] is 14.3 µM (active).

Regarding `C=C1CCC2[C@](C)(CO)CCC[C@@]2(C)[C@@H]1CCC1=CCOC1=O` (some centres undefined), in experiment [1], the Potency was 7.18 µM (active).

`C/C=C(\C)C(=O)O[C@H]1C=C(CO)C(=O)[C@H](OC(C)=O)[C@H]1C(C)C`: in experiment [1], the Potency was 1.8 µM (active).

With `O=C(O)c1cc(N(Cc2ccc(C3CCCCC3)cc2)C(=O)c2ccc(Oc3ccccc3)cc2)ccc1O`, in experiment [1], the Potency was 16.4 µM (active).

For `CN(C)C/C=C/C(=O)Nc1ccc(C(=O)Nc2cccc(Nc3ncc(Cl)c(-c4c[nH]c5ccccc45)n3)c2)cc1`, the Potency in experiment [1] is 10.3 nM (active) and 18.6 nM (active); in [2], 0.331 µM (active); in experiment [3] it was 0.263 µM (active); in experiment [4], 0.263 µM (active); in experiment [5], 0.331 µM (active); in experiment [6], 0.331 µM (active). For the same compound, the Potency in experiment [7] is 0.331 µM (active); in [8] it was 0.209 µM (active); in experiment [9], 0.166 µM (active); in experiment [10], 0.282 µM (active); in experiment [11], 0.562 µM (active).
